About 850 (65%) of roughly 1,300 compounds were called active. Roughly 1% stayed inconclusive and do not appear here. No rule for the calls is given here. The set was probably picked from earlier hits. A selection follows. Entries with a potency or affinity are not part of this list.
Each compound was assayed against Dual specificity tyrosine-phosphorylation-regulated kinase 1A (Rattus norvegicus) (UniProt Q63470) (assay: Dyrk1A enzyme activity inhibition – biochemical, cherry-pick, plate reader, 2124-01, dose response (AID 588345)). Conditions: Dyrk1A kinase biochemical assay; series mostly up to 12 µM.

outcome, inactive:
Cc1cc(=O)oc2ccc(OC(=O)c3cccc(S(=O)(=O)N4CCOCC4)c3)cc12, COc1cccc(Nc2nc(NCCO)c3ccccc3n2)c1, CCc1cc2c(NC3CCCC3)ncnc2s1, CCCCCC1CC(CC(C)C(=O)Nc2nncs2)C(=O)O1 (configuration not stated), CCC(C)NC(=O)C1CCCN(S(=O)(=O)c2ccc3c(c2)CC(C)N3C(=O)C2CC2)C1 (configuration not stated), Clc1ccc(C2CC(c3cccs3)n3ncnc3N2)c(Cl)c1 (configuration not stated), O=C(Cn1c(-c2cncs2)nc2ccccc21)NCc1ccccc1, Cn1c(=O)[nH]c2cc3ccccc3cc21, S=c1sc2ccccc2n1CCc1ccncc1, COc1ccc(N(CC(=O)Nc2ccc3c(c2)OCCO3)S(=O)(=O)c2c(C)nn(C)c2C)cc1, CC(C)(C)C1=Nn2c(nnc2-c2ccccc2F)SC1, O=C(Nc1ccc2cn[nH]c2c1)c1c(Cl)cccc1Cl, COc1ccc(N/C=C2\C(=O)CCc3c2oc2cc(Cl)c(O)c(Cl)c32)cc1, Oc1c(Cl)c(Cl)c2ncccc2c1Cl, Fc1ccccc1-c1nc(-c2ccc(-c3nn[nH]n3)cc2)no1, Oc1cccc2c(-c3nn[nH]n3)ccnc12, COc1ccc(-c2cn[nH]c2C)cc1, Cc1cc(C)c(CN2CCN(C(=O)Cn3ccc(N)nc3=O)CC2)c(C)c1, CCCCCCCCCCCCN1[C@@H](CC(=O)OC)c2cc(C(F)(F)F)ccc2S1(=O)=O, CC(=O)c1cccc(NC(=O)Nc2ccc3c(c2)N(C)C(=O)CS3)c1, CSc1nnc(-c2cc3c(-c4ccccc4)nn(C)c3s2)n1C, Cn1cnc2c(=O)sc3ccccc3c21, O=C(C1CC(=O)N(C2CCCC2)C1)N1CCN(c2ccc(F)cc2)CC1 (configuration not stated), c1csc(CNc2ncnc3ccc(-c4ccc5c(c4)OCCO5)cc23)c1, O=C(NCc1ccccc1)C1=C[C@H](c2ccccc2)C[C@H](OCc2ccc(CO)cc2)O1, c1ccc(-c2nnc(CSc3ccc4c(c3)OCCO4)o2)cc1, O=[N+]([O-])c1ccc2c(c1)C(=NO)c1cc(F)ccc1-2, O=C(O)CCC(=O)Nc1ccc(N2CCCCCC2)cc1, Cc1cccc(Nc2nc(N)c([N+](=O)[O-])c(N3CCC(C)CC3)n2)c1, COC(=O)c1nccc2c1[nH]c1ccccc12, CCC1NC(C(=O)O)Cc2c1[nH]c1ccccc21 (configuration not stated), CC(C)C[C@H]1COCCS(=O)(=O)N1Cc1ccc(Cl)c(Cl)c1, CCOC(=O)Cn1c(-c2cccnc2Cl)nc2ccccc21, O=C(CN1CCOCC1)Nc1nc2ccc([N+](=O)[O-])cc2s1, CC1CCc2nc(NC(=O)c3ccc(N4C(=O)CCC4=O)cc3)sc2C1 (configuration not stated), CC1CCc2nc(NC(=O)CN3CCN(Cc4ccc5c(c4)OCO5)CC3)sc2C1 (configuration not stated), Cc1noc(C)c1-c1ccc2ncnc(NC(C)c3ccco3)c2c1 (configuration not stated), O=C(Nc1cccc(Cl)c1)ON=C1c2ccccc2-c2ccccc21, CCC(=O)Nc1c(C#N)c2nc3ccccc3nc2n1-c1ccccc1C, Cc1ccc(NC(=S)Nc2ccc3cn[nH]c3c2)cc1, COc1ccc2c(c1)C(=O)N1[C@H]3c4cc(C)ccc4OC[C@@H]3[C@H](c3ccccc3)[C@]1(C)C(=O)N2, Cc1c(C(=O)O)sc2nc(-c3cccs3)cc(C(F)(F)F)c12, O=C1CCCC2=C1Sc1ccc(Cl)cc1N2, O=C1c2ccccc2S(=O)(=O)N1Cc1nnc(-c2ccccc2Br)o1, CC(C)=CCc1cc(-c2oc3cc(O)cc(O)c3c(=O)c2O)ccc1O, O=C(Nc1ncc2c(n1)-c1ccccc1CC2)c1ccc(Cl)cc1, CCOCCCNC(=O)C(NC(=O)c1ccc(=O)[nH]c1)c1ccc(Cl)cc1 (configuration not stated), Cc1cccc(C(C)n2nnc3ccccc32)c1O (configuration not stated), O=c1oc(-c2ccc(O)c(O)c2)cc2cc(O)cc(O)c12, O=c1cc(-c2ccc(O)cc2)oc2c(O)c(O)c(O)c(O)c12, CN(C)CCCOC(=O)COc1ccc(Br)cc1, CCn1c(NC(=O)c2ccccc2)c(-c2cccs2)c(=O)c2ccccc21, CCN(CC)C(=O)Oc1ccc2c(c1)O/C(=C\c1ccco1)C2=O, O=c1cc(-c2ccco2)oc2c1ccc1ccccc12, COc1cc(/C=C2\SC(N)=NC2=O)ccc1O, OC(c1cc(C(F)(F)F)nc2c(Cl)cc(Cl)cc12)C1CCCCN1 (configuration not stated), O=C(O)c1cccc2c1/C(=N/O)c1ccccc1-2, CCn1c2ccccc2c2nc3cc(C(=O)O)ccc3nc21, COc1ccc(NC(=S)N(CCc2c(C)[nH]c3ccccc23)Cc2cccnc2)cc1, S=C(Nc1cccnc1)Nc1cccc2cnccc12, Cc1cc2nncn2c2ccccc12, COc1ccc(NC(=O)N(C)C[C@H]2Oc3c(NS(=O)(=O)c4cccs4)cccc3C(=O)N([C@@H](C)CO)C[C@@H]2C)cc1, C[C@@H]1C=C(C(=O)NCc2nc3ccccc3[nH]2)O[C@H](OCCCCO)C1, O=C1CN(C(=O)C2CCC(=O)N(CCc3ccc(Cl)cc3)C2)CCN1 (configuration not stated), COc1ccc2nc(C)c3c(c2c1)OC(C(C)(Cl)Br)C3 (configuration not stated), COc1ccc2oc(N)c(C=O)c(=O)c2c1, c1cnc2ncc3sccc3c2c1, O=c1c(O)c(-c2cc(O)c(O)c(O)c2)oc2cc(O)cc(O)c12, O=c1c(O)c(-c2ccccc2)oc2cc(O)cc(O)c12, Cc1cccc(CNc2ncnc3ccc(-c4ccc5c(c4)OCO5)cc23)c1, O=C(CN1CCOCC1)Nc1nc2ccc(F)cc2s1, COc1ccc(OC)c(N=c2oc3cc(O)ccc3cc2C(N)=O)c1, NC(=O)c1cc2ccc(O)cc2oc1=Nc1ccccc1, COc1ccc2nc(-n3c(O)c(C4=c5ccccc5=NC4=O)[nH]c3=S)sc2c1, CC(=O)c1nc2ccccc2n1S(=O)(=O)c1ccc(Cl)cc1, COc1cccc(C(=O)Nc2ccc(F)c(F)c2F)c1, O=C(Nc1cccnc1)c1scc2c1OCCO2, Cc1cc(C(=O)CSc2nn(-c3ccccc3)c(=S)s2)c(C)n1Cc1ccco1, Cc1cc([N+](=O)[O-])nn1Cc1ccccc1F, CN(C)CCNC(=O)c1cc2c(=O)n(C)c3ccccc3c2n1C, CC1CCC(NC(=O)c2cc(S(=O)(=O)N3CCCCC3)c[nH]2)CC1 (configuration not stated), CN1CCN(CCNC(=O)c2cc3c(=O)n(C)c4ccccc4c3n2C)CC1, O=c1cc[nH]c2c1ccc1cccnc12, COc1ccc2[nH]c(C)c(CCN(Cc3cccs3)C(=S)Nc3ccccc3OC)c2c1, CN1CCc2c(sc3nc(NN)n(-c4ccc(Cl)cc4)c(=O)c23)C1, O=C(N/N=C/c1ccccn1)c1cc(-c2ccccc2Cl)n[nH]1, CN(C)CCNC(=O)c1cc2c(s1)-c1ccccc1OC2, O=C(COc1ccccc1)Nc1cccc(-c2nn[nH]n2)c1, O=C(Nc1cccc(-c2cn3cccnc3n2)c1)c1ccc(Br)o1, COc1cc(C(C)=O)ccc1Oc1ncnc2c1cnn2-c1ccccc1, c1ccc2c(c1)Nc1ccncc1S2, COc1ccc(-c2csc3ncnc(Sc4nnnn4C)c23)cc1, Cc1ccc2oc(=O)c3cnn(CC(=O)NC4CCCCC4C)c3c2c1 (configuration not stated), N=C1S/C(=C\c2ccc(O)cc2)C(=O)N1c1ccc(F)cc1, C=CCn1c(SCC(=O)Nc2nc3ccccc3s2)nc(O)c(CC)c1=O, Cn1c(=O)c2c(nc(NCc3ccco3)n2CC(O)COc2ccccc2)n(C)c1=O (configuration not stated), O=C(Nc1nc2ccccc2s1)c1ccc(OCC2CCCO2)cc1 (configuration not stated), O=C(NC(Nc1nc2ccc([N+](=O)[O-])cc2s1)(C(F)(F)F)C(F)(F)F)c1ccccc1, CC(C)NS(=O)(=O)c1ccc(OCC(=O)N(C)Cc2ccccc2)cc1, COc1ccc(NC(=O)N(C)C[C@H]2Oc3ccc(NC(=O)CCN4CCOCC4)cc3C(=O)N([C@H](C)CO)C[C@@H]2C)cc1, CC[C@@](C)(NS(=O)(=O)OCC(Cl)(Cl)Cl)c1ccccc1, O=C1C2C(c3ccccc3)CC=CC2[C@H](c2ccoc2)N1Cc1ccccc1 (some centres not stated), Nc1nc(NCCCN2CCOCC2)nc(Nc2ccccc2)c1[N+](=O)[O-], CCN1CCN(c2nc(Nc3cccc(C)c3)nc(N)c2[N+](=O)[O-])CC1, O=C(c1ccc(Cl)c(Cl)c1)N1CCC(=O)N(C(COCc2cccc(C(F)(F)F)c2)Cc2ccccc2)CC1 (configuration not stated), O=c1c2ccccc2nnn1CSc1nnc(-c2ccc3c(c2)OCO3)o1, O=C(O)c1ccc(-n2cc(-c3cc4ccccc4oc3=O)[nH]c2=S)cc1, COc1cccc(/C=C2\Oc3ccc(O)cc3C2=O)c1O, Oc1ccc(-c2[nH]ncc2-c2nc3ccccc3s2)c(O)c1, Nc1nc(SCc2ccc([N+](=O)[O-])cc2)c2ncn(C3OC(CO)C(O)C3O)c2n1 (configuration not stated), CNc1nc2c(N)ncnc2n1[C@H]1O[C@@H](CO)[C@H](O)[C@@H]1O, CCC1COCCS(=O)(=O)N1Cc1ccccc1 (configuration not stated)

— PubChem BioAssay AID588345 (Broad Institute, 2011)
